This is one part of the list. Activity calls are given as the source filed them. No stated cut-off is given here; in the data, active means inhibition above about 24%; inactive means the rest.
Test system: Botulinum neurotoxin type A light chain protease [Clostridium botulinum A str. ATCC 3502]
Assay: BoNT/A light chain protease inhibitors, confirmation, biochemical, flow cytometry, cherry pick 2 (AID 602325)
Settings: multiplex microsphere protease cleavage assay, at 10 µM, stronger effect = higher value

SMILES	inhibition
COc1ccc(-c2cc3c(c4c2ccn4C)C2CCC3C2)cn1 (stereo not drawn)	25.2% (active)
Cc1cc2cc(CNC(=O)c3ccc(S(=O)(=O)N4CCOCC4)cc3)ccc2[nH]1	3.8% (inactive)
CCOc1ncccc1C(=O)OCC(=O)c1c[nH]c2ccccc12	9.5% (inactive)
Cc1cc2ccccc2n1CCNC(=O)COc1ccc2ccccc2c1	5.2% (inactive)
CC(=O)OCCN(CCCn1c(-c2ccncc2)nc2ccccc21)c1nc(-c2ccc(C)cc2)cs1	1.8% (inactive)
O=C(CN1CCN(c2ccccc2O)CC1)NC(=O)NCc1ccccc1	1.6% (inactive)
Cc1ccc(CNC(=O)c2cccc3c2C(=O)c2ccc(N4CCC(C)CC4)cc2S3(=O)=O)cc1	8.9% (inactive)
O=C(OCC(=O)c1c[nH]c2ccccc12)c1cccc(O)c1	1.5% (inactive)

Reference: PubChem BioAssay AID602325 (NMMLSC, 2012)
